TTR transcr act: TTR transcription activators in neuroblastoma reporter cells, primary screen, cell-based, luminescence, SH-SY5Y, TTR promoter Gaussia luciferase. 100% = recombinant luciferase protein wells. activation, % at 16.7 µM. 1.3% of 92,000 active. AID 1117267, 2014;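 active = activation above the mean of all tested compounds plus 3 SD, cut at about 9.5% in these data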;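 note: cells exposed to compounds for one day before reading; 0% = median of all test compound wells on the plate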
HuH7 TTR inh: TTR promoter reporter inhibitors in hepatoma cells, counter-screen for TTR transcription activator project, cell-based, luminescence, HuH7 hepatoma. 4% of 1,100 active. inhibition, % at 16.7 µM. shares compounds with TTR transcr act. HuH7 TTR promoter-Gaussia luciferase reporter;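 active = average inhibition above the solvent-only control wells' mean plus 3 SD, cut at about 15% in these data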;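 note: 0% = cells with DMSO only and 100% = cells with inhibitor control FD; inhibitors lower well luminescence so higher value means more inhibition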
TTR act confirm: TTR transcription activators, retest, confirmation, cell-based, luminescence, SH-SY5Y, triplicate; activation, % at 16.7 µM; SHSY5Y TTR promoter Gaussia luciferase; 100% = purified Lucia enzyme wells, no cells; 1,100 tested, under 10 active; AID 1117280, 2014; shares compounds with TTR transcr act;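 active = mean activation above a set limit taken from the earlier primary screen, cut at about 11% in these data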;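 note: 0% = DMSO-treated cells and 100% = recombinant Lucia luciferase without cells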
* hit, by the source's call. Many of the other results were omitted from the sample, so hits are more common in it than they were.

SMILES	TTR transcr act	others
COc1ccc(C2CC(=O)Nc3cc(OC)c(OC)cc32)cc1 (stereo not given)	0
Cc1cc(SCC(=O)N/N=C/c2ccc(O)c(O)c2)c(C)cc1Br	4
Cc1ccc(/C=N/n2c(-c3ccncc3)n[nH]c2=S)cc1	1
CC(/C=C/c1ccccc1)=N/NC(=O)C(O)c1ccccc1 (stereo not given)	3
O=C(CSc1ncnc2nc[nH]c12)c1ccc2ccccc2c1	-4
COc1ccc(-n2c(=S)[nH]c(=O)c3cccnc32)cc1	0
Cc1cccc(NC(=O)CN(CC2CCCO2)C(=O)c2oc3ccc(F)cc3c2C)c1C (stereo not given)	7
N#C/C(=C\c1ccccc1Br)C(=O)NC1CC1	1
CC12COC3(C(=O)NCCc4ccccc4)CC1CCC32C (stereo not given)	3
CCN1CCN(c2nc3ccccc3nc2NS(=O)(=O)c2ccc(NC(C)=O)cc2)CC1	12*	HuH7 TTR inh=-9;TTR act confirm=0
CCCC[C@H]1C2CC(OC(=O)Nc3cccc(C#N)c3)C(C2)[C@H]2CCCCN21 (stereo not given in full)	-2
COc1ccc(C(=O)N[C@@H]2CC[C@@]34CCCN3C(=O)CCC[C@H]4[C@H]2C)cc1	0
COP(=O)(CC(=O)C(Cc1ccccc1)NC(=O)OC(C)(C)C)OC (stereo not given)	1
CCOC(=O)N1CCC(NC(=O)c2cc(C(=O)Nc3cccc(C(F)(F)F)c3)ccc2CO)CC1	-2
CCCCCCCCN1C(=O)[C@@H](CC(=O)NCC2CCCCC2)C[C@@]2(C(=O)OC)C1=C[C@H](C(C)C)O[C@@H]2C1CC1	1
CC(=O)c1ccc(Nc2nc(C(N)CCc3ccccc3)cs2)cc1 (stereo not given)	1
O=C(CSc1nnc(Cc2ccccc2)n1-c1cccc(Cl)c1)N1CCOCC1	22*
CCCCCCCCN1C(=O)[C@@H](CC(=O)N2CCN(C(=O)c3ccco3)CC2)C[C@@]2(C(=O)OC)C1=C[C@H](C(C)C)O[C@@H]2C1CC1	-2
O=C/C(=C\Nc1ccccn1)c1nc2ccccc2o1	11*	HuH7 TTR inh=25*;TTR act confirm=-1
C[C@@H](NC(=O)c1nc[nH]c1C(=O)NCC(=O)OC(C)(C)C)c1ccccc1	4
COc1ccc(C(=O)COC(=O)c2cc(=O)[nH]c3ccccc23)c(OC)c1	-1
CCC[C@H]1[C@@H](OC(=O)N2CCCC2)CC[C@@]23CCCN2C(=O)CCC[C@@H]13	-1
Cc1cc(N2CCC(C)CC2)nc2ccccc12	-1
O=C(NC1CCCCC1)c1ccc(CS(=O)Cc2ccccc2Cl)o1 (stereo not given)	1
CCC(C)(C)n1nnnc1C(c1ccc(C)cc1)N1CCN(C(=O)c2ccco2)CC1 (stereo not given)	0
SMILES	TTR transcr act	others
CC(C)NC(=O)C1(N2C(=O)c3ccccc3C2=O)CCCC1	-1
O=C(OCc1ccccc1)[C@H](Cc1ccccc1)NC(=O)[C@@H]1CC=C[C@@H]2CCN(Cc3ccccc3)C(=O)[C@@H]21	0
COc1ccc([N+](=O)[O-])c(OC)c1C(=O)NC(=O)Nc1nc(C)cc(C)n1	6
COc1ccc(S(=O)(=O)n2c(N)nc3ccccc32)cc1	-1
CC(=O)c1cccc(NC(=O)CN(c2ccccc2)S(C)(=O)=O)c1	12*	HuH7 TTR inh=-4;TTR act confirm=1
Cc1ccccc1CN1[C@@H](C)[C@H](c2ccccc2)Oc2cccc(N3CCCC3)c2S1(=O)=O	-1
Cc1cn(S(=O)(=O)c2ccc(Cl)cc2)c(C)n1	2
CCCCSc1nc(O)c(Cc2ccccc2)c(=O)[nH]1	2
O=C(c1ccc2c(c1)OCO2)N1CCN(c2ccccc2)CC1	6
CCOC(=O)c1c(-c2ccccc2)csc1NC(=O)C(C)NCCCN1CCOCC1 (stereo not given)	13*	HuH7 TTR inh=-27;TTR act confirm=0
O=C(N/C(=C/c1cccnc1)C(=O)N1CCOCC1)c1ccccc1F	20*	HuH7 TTR inh=-3;TTR act confirm=-1
CCCc1nc2nc(C)c(NS(=O)(=O)c3ccc(C)c(C)c3)c(=O)n2[nH]1	-1
CCC1(C)COC(C)(CC(=O)NNC(=O)Nc2ccccc2)OC1 (stereo not given)	-2
CC1CCC(=O)N(CCSc2ccccc2)CC1 (stereo not given)	-3
Cc1cccc(C(=O)NNC(=O)c2ccccc2-n2cccc2)c1	-1
O=C(CCCNC(=O)c1ccc(Cl)cc1)Nc1ccc(F)c(S(=O)(=O)N2CCOCC2)c1	0
O=C(CCN1CCCCC1)NCNC(=O)CCN1CCCCC1	-1
COc1ccccc1C(=O)NC1CCCCN(Cc2ccccc2C)C1=O (stereo not given)	0
COc1cc(NC(=O)c2ccccc2OCc2ccccc2)cc(OC)c1OC	-1
O=C(Nc1ccc(F)cc1)Nc1c(-c2ccc(F)cc2)nc2ncccn12	-1
CN(C)c1cccc(-c2cnc(N3CCC(C(N)=O)CC3)nc2)c1	1
CCC[C@H]1[C@@H](OC(=O)N2CCN(c3ccccc3)CC2)CC[C@@]23CCCN2C(=O)CCC[C@@H]13	-2
CCOC(=O)C1=C(c2ccccc2)NC(=O)NC1c1ccc(N(C)C)cc1 (stereo not given)	14*	HuH7 TTR inh=-7;TTR act confirm=1
CN1CCN(Cc2cccc(Oc3ccccc3)c2)CC1	18*	HuH7 TTR inh=-4;TTR act confirm=-1
O=C(CSc1nc2ccccc2s1)Nc1ccc2c(c1)OCO2	2
SMILES	TTR transcr act	others
Cc1nc2sc(C(c3ccc(Cl)cc3)N3CCOCC3)c(O)n2n1 (stereo not given)	-1
CCCC1CCC2(CCCN2CCOC(=O)Nc2ccccc2C)CC1 (stereo not given)	-2
CN1OC[C@@H]2CN(CC3CCCCC3)[C@H](c3ccc(-c4ccc(C#N)cc4)cc3)C[C@@H]21	3
CCc1ccccc1NC(=O)NNC(=O)CCc1ccc(OC)cc1	13*	HuH7 TTR inh=-25;TTR act confirm=2
COc1ccc(S(=O)(=O)N2CCCOC2CNC(=O)C(=O)NCCc2ccco2)cc1 (stereo not given)	3
COc1ccc2[nH]c3c(c2c1)CCN[C@]31C(=O)N(Cc2cn(Cc3ccccc3)nn2)c2ccc(F)cc21	-1
Cc1ccc(Cl)cc1NC(=O)CN1CCOCC1	4
COC(=O)c1ccc(NC(=O)C[n+]2ccccc2)cc1	10*	HuH7 TTR inh=-13;TTR act confirm=2
CN(C(=O)COc1ccccc1)c1nc(-c2ccc(F)cc2)cs1	-1
CC(C)C(=O)Nc1nnc(-c2ccccc2)o1	-1
COc1ccc(NC(=O)/C=C/C(=O)O)c(OC)c1	2
CCCCOCCCNC(=O)C[C@@H]1C(=O)N(CCc2ccc(Cl)cc2)C2=CCCC[C@]21C(=O)OCC	-1
COC(=O)c1ccc(NC(=O)COc2cccc(-n3cnnn3)c2)cc1	-2
Cc1ccccc1-c1cc2c(c3c1ccn3C)C1CCC2O1 (stereo not given)	-1
COc1ccc(NC(=O)c2ccccc2SC)cc1OC	12*	HuH7 TTR inh=-7;TTR act confirm=0
O=C(c1ccccc1)c1cccn1CC(=O)N1CCCCCC1	10*	HuH7 TTR inh=-11;TTR act confirm=0

Assay outcomes from PubChem.
